Screens (PubChem BioAssay)
The list is not random: actives were taken first. Their share in the collection is about 1.1%.
FadD28 FP inh – M. tuberculosis FadD28 bisubstrate binding inhibition. FadD28 bisubstrate probe binding, fluorescence polarization. inhibition, % at 12.5 µM. 360,000 tested, 0.22% active; in the data active = inhibition above about 8.5%, passing the limit was not always enough
TcdB inh – inhibitors of Clostridioides difficile toxin B glycohydrolase; P18177; TcdB glycohydrolase enzymatic assay, plate reader; inhibition, % at 9.99 µM; 350,000 tested, 0.24% active; AID 652162; in the data active = inhibition above about 10%
PrP 5UTR inh – suppresses PrP 5' UTR mRNA reporter expression. inhibition, % (test concentration not listed). cell-based PrP 5' UTR mRNA reporter, plate reader. AID 488862. 340,000 tested, 0.35% active; in the data active = inhibition above about 52%
PfHsp40 yeast – compounds rescuing yeast from Plasmodium falciparum HSP40 toxicity; AID 504582; growth rescue, % at 12.5 µM; S. cerevisiae expressing PfHsp40, growth rescue, ATP luminescence; 340,000 tested, 0.68% active; in the data active = growth rescue above about 28%, passing the limit was not always enough;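 also: yeast W303a lacking pdr1 and pdr3 grown in galactose medium; growth measured after three days at 30 °C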
BioA inh – BioA (M. tuberculosis) enzyme inhibition; AID 602481; purified M. tuberculosis BioA enzyme, plate reader; 360,000 tested, 0.096% active; inhibition, % at 9.99 µM; in the data active = inhibition above about 40%
Numbers stand for hits.

`C/C=C/c1ccc([C@H]2[C@@H](CO)N3C(=O)CN(Cc4ccccc4)C[C@@H]23)cc1` gave TcdB inh inactive.
For Cc1cc(N=Nc2ccccc2C(=O)O)c(C)c(C)c1O the results were FadD28 FP inh inconclusive, TcdB inh inactive, PrP 5UTR inh inactive and PfHsp40 yeast 150.
`COc1ccc(NC(=O)CSc2ccc([N+](=O)[O-])cc2)cc1S(=O)(=O)N1CCOCC1` gave FadD28 FP inh 12.1, TcdB inh inactive, PrP 5UTR inh inactive and PfHsp40 yeast inactive.
Screening O=C(O)c1cccc(-c2ccc(/C=N/Nc3ccc([N+](=O)[O-])cc3)o2)c1 returned FadD28 FP inh 23.1, TcdB inh inactive, PrP 5UTR inh inactive, PfHsp40 yeast inactive and BioA inh inactive.
COc1ccc(CN2[C@@H]3CN(C(=O)C4CC4)c4ccccc4[C@@H]3[C@@H]2CO)cc1 was read as TcdB inh inactive and BioA inh inactive.
Screening Cc1noc(C)c1NC(=O)Nc1ccc2c(c1)C(=O)N([C@H](C)CO)C[C@H](C)[C@@H](CN(C)C(=O)Nc1cccc3ccccc13)OCCCC[C@@H](C)O2 returned BioA inh inactive.
Screening C=CCC[C@H](Cc1ccc(F)cc1)C(=O)OC[C@H](Cc1c[nH]c2ccccc12)NC(=O)[C@@H](CC=C)CC(=O)NCCO returned FadD28 FP inh inactive, TcdB inh inactive, PrP 5UTR inh inactive, PfHsp40 yeast 47 and BioA inh inactive.
`CCSc1nnc(NC(=O)c2nc(-c3ccccc3)n(-c3ccccc3)n2)s1` gave FadD28 FP inh inactive, PrP 5UTR inh inactive, PfHsp40 yeast 125.7 and BioA inh inactive.
For C#CCOCCOCCOCCNc1nc(N2CCN(C(=O)[C@H]([C@@H](C)CC)n3cc(CCCCN)nn3)CC2)nc(N2CCN(C(=O)[C@H](CCCCN)n3cc(CCCC)nn3)CC2)n1 the results were FadD28 FP inh inactive, TcdB inh inactive, PrP 5UTR inh inactive, PfHsp40 yeast 33.0 and BioA inh inactive.
`O=C(C[C@@H]1CC[C@H]2[C@@H](COC[C@@H](O)CN2CC2CCOCC2)O1)NCc1ccc(Cl)cc1` gave TcdB inh inactive and BioA inh inactive.
Screening COc1ccc(Cl)cc1CN1CCOCC1 returned FadD28 FP inh inactive, TcdB inh inactive, PrP 5UTR inh inactive, PfHsp40 yeast inactive and BioA inh inactive.
Screening Nc1cc2nc3ccccc3oc-2cc1=O returned FadD28 FP inh inactive, TcdB inh inactive, PrP 5UTR inh inactive, PfHsp40 yeast 375.6 and BioA inh inactive.
For CC(C)(C)c1cc(CCC(=O)NNC(=O)c2ccco2)cc(C(C)(C)C)c1O the results were FadD28 FP inh inactive, TcdB inh inactive, PrP 5UTR inh inactive and PfHsp40 yeast inactive.
`CC(C)(C)c1cc(CCC(=O)NNC(=S)NC(=O)c2ccccc2)cc(C(C)(C)C)c1O` gave FadD28 FP inh inactive, PrP 5UTR inh inactive and PfHsp40 yeast 507.5.
Screening O=[N+]([O-])c1ccc(NN=Cc2cccc3ccccc23)nc1 returned FadD28 FP inh inactive, TcdB inh inactive, PrP 5UTR inh inactive, PfHsp40 yeast inactive and BioA inh inactive.
Cc1ccc(S(=O)(=O)Cc2ccc(C(=O)N3CCN(c4cccc(C)c4C)CC3)o2)cc1 was read as FadD28 FP inh inactive, TcdB inh inactive, PrP 5UTR inh inactive, PfHsp40 yeast 41 and BioA inh inactive.
Screening COc1ccccc1-n1c(SCC(=O)O)nc2c(sc(=S)n2-c2ccc(C)c(C)c2)c1=O returned FadD28 FP inh inactive, TcdB inh 11, PrP 5UTR inh inactive and PfHsp40 yeast inactive.
For O=C(N/N=C/c1cccs1)c1n[nH]c2c1CCCC2 the results were FadD28 FP inh inactive, TcdB inh inactive, PrP 5UTR inh inactive, PfHsp40 yeast inactive and BioA inh inactive.
C[C@H](CO)N1C[C@H](C)[C@H](CN(C)C(=O)Nc2ccc3c(c2)OCO3)Oc2c(NC(=O)c3nc4ccccc4s3)cccc2C1=O was read as TcdB inh inactive and BioA inh inactive.
For Clc1ccc2c(c1)c1ccccc1n2CN1CCOCC1 the results were FadD28 FP inh inactive, TcdB inh inactive, PrP 5UTR inh inactive, PfHsp40 yeast 31.2 and BioA inh inactive.
For COc1c2ccoc2c(OCC=C(C)C)c2oc(=O)ccc12 the results were FadD28 FP inh inactive, TcdB inh inactive, PrP 5UTR inh inactive, PfHsp40 yeast inactive and BioA inh inactive.
Screening Oc1c(C(c2ccccc2Cl)N2CCCC2)ccc2cccnc12 (centres undefined) returned FadD28 FP inh inactive, TcdB inh inactive, PrP 5UTR inh inactive and PfHsp40 yeast inactive.
COCC(=O)N[C@H]1CC[C@H](CC(=O)NCc2ccc(Cl)cc2)O[C@H]1CO was read as TcdB inh inactive and BioA inh inactive.
